Assay outcomes from PubChem.
Hits are enriched below; roughly 14% of the tested compounds scored in any of these assays.
Pf growth 96h: inhibits malaria parasite growth, 96 h | P. falciparum luciferase reporter growth, 96 h | Potency, µM (highest dose often 28.7 µM), for inactives: at the top dose activity change, negative = inhibition, most hits filed as inhibitors | hit rate 6.9% among 320,000 | AID 504834; also: potency is read from the fitted curve at half-maximal effect
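Two-generation exposure (96 h) targets delayed-death phenotype. Reporter parasites carrying integrated firefly luciferase, in red cells at 2% hematocrit and 0.05% parasitemia final, kept at 37 C, 5% CO2; luminescence loss indicates inhibition.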
Sm TGR block: inhibitors of Schistosoma mansoni thioredoxin glutathione reductase | hit rate 3% among 360,000 | AID 485364 | purified TGR, DTNB reduction, TNB absorbance 405 nm | Potency, µM (titrated, usually from 114 µM), inactives show at the highest dose activity change, negative = inhibition, hits mostly inhibitors; also: potency is read from the fitted curve at half-maximal effect; nearly all actives have a fitted effect of over 60% in size
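First, TGR (20 nM dispensed) and NADPH were mixed with compound. Second, a 15 min room-temperature incubation followed. Third, further NADPH and then DTNB were added to start the reaction. Finally, TNB absorbance was monitored kinetically.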
HCMV inh: inhibitors of human cytomegalovirus; HFF cells, HCMV-luciferase reporter, 72 h; active compounds read low; activity change, negative = inhibition, % at 57.5 µM; hit rate 4.5% among 410,000; in the data active = activity change below about -60%; inconclusive = no clear call, values can overlap the other calls; inactive = above about -39%
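Cell-based, HFFs, 1000 cells/well, 16 h 37C; cpds in DMSO + HCMV-luc, MOI 1 PFU/cell; 72 h 37C; OneGlo luminescence after 5 min RT; norm. to buffer vs Salinomycin 10uM.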
Pf growth 48h: inhibits P. falciparum growth in the first generation, 48 h; P. falciparum luciferase growth in erythrocytes, 48 h; Potency, µM (doses to about 28.7 µM), for inactives: at the top dose activity change, negative = inhibition, actives largely listed as inhibitors; hit rate 5.9% among 310,000; AID 504832; also: potency is read from the fitted curve at half-maximal effect
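Here the parasites carry a stable luciferase gene and grow inside erythrocytes in Albumax-based RPMI medium with compound for one erythrocytic cycle. Activity is scored as loss of luminescent signal.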
FBPA Giardia inh: blocks Giardia fructose-bisphosphate aldolase activity; purified Giardia FBPA; Potency, µM (titrated, usually from 59.6 µM), for inactives: top-dose activity, negative = inhibition, most hits filed as inhibitors; hit rate 0.71% among 290,000; AID 2451; A8B2U2; also: potency is read from the fitted curve at half-maximal effect; nearly all actives have a fitted effect of over 55% in size
Target sequence (A8B2U2 whole entry, looked up): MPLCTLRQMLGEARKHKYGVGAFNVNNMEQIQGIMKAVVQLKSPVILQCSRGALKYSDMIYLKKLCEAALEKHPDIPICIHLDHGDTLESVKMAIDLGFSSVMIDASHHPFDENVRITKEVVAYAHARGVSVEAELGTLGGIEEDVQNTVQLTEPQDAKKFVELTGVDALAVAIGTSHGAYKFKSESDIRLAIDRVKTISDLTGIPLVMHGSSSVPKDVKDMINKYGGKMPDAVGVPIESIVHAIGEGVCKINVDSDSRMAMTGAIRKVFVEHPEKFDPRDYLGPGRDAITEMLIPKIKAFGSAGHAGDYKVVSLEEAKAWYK
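40 nM FBPA preincubated 10 min at RT with compound (up to 57.5 uM final), then substrate plus GAPDH/TPI/NAD/arsenate coupling and diaphorase/resazurin added. Fluorescence read after 20 min at RT, 525/598 nm.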
* = called active by the depositor; u = inconclusive; x = no result shown; [ ] = dose if it differs, or a comment. Unless noted, calls follow the shape of the dose curve; as a rule, active = well fitted curve in the direction sought with a large enough effect; inconclusive = small, poorly fitted or top-dose-only effect, or another doubt; inactive = no such curve, though single readings can be large; an effect the other way counts as inactive or inconclusive. % is scaled to controls: 0 for no effect and ±100 for the full control effect.

SMILES	Pf growth 96h	Sm TGR block	HCMV inh	Pf growth 48h	FBPA Giardia inh
COc1cc2c(cc1OC)CN(CC(=O)Nc1ccc(S(=O)(=O)N3CCCC3)cc1)CC2	13.1µM*	-6.5%	-22.2	0.0%	x
O=C(OCCNc1nc(-c2ccccc2)nc2ccccc12)c1cccnc1	13.9%	x	4.5	-11.7%	-1.1%
CCCNC(=O)C1(C)CCN(C(=O)/C=C/c2ccccc2)C1 (centres undefined)	x	x	-1.5	x	x
COC(=O)C1=C(c2cccc(C#N)c2)C[C@@H]2CC[C@H]1N2C(=O)NCCOc1ccccc1Cl	u	0.3%	-35.2	13.1µM*	x
COc1cc(O)c(C(CC(=O)N2CCN(c3ccccc3)CC2)c2ccc(N(C)C)cc2)c(OC)c1 (centres undefined)	11.7µM*	3.5%	-1.5	u	-20.9%
O=C(O)c1cccc(NC(=S)NC(NC(=O)c2cccc([N+](=O)[O-])c2)C(Cl)(Cl)Cl)c1 (centres undefined)	-7.5%	-7.2%	-19.3	106.7%	3.2%
CCn1c(SCC(=O)N2CCOCC2)nnc1-c1cccs1	11.7µM*	-0.5%	-10.3	-3.3%	10.1%
CCNC(=O)C1CCCN(C(=O)c2cccc(OC(F)(F)F)c2)CC1 (centres undefined)	x	x	-22.5	x	x
NC(=O)CC(NC(=O)c1ccc(Br)cc1)c1ccc(NC2CCCCCCC2)c([N+](=O)[O-])c1 (centres undefined)	-19.4%	0.5%	132.1	-16.4%	11.4%
CCN(CC)C(=O)c1ccc(S(=O)(=O)N2CCC(c3nc4ccccc4s3)CC2)cc1	u	0.2%	-96.2*	u	-4.6%
O=C(NNC(=S)Nc1ccc(F)cc1)c1cccc([N+](=O)[O-])c1	81.6%	-9.0%	41.9	61.7%	5.6%
COc1cc(-c2nc(-c3ccccc3)c(-c3cc([N+](=O)[O-])ccc3C)[nH]2)cc(OC)c1OC	u	5.2%	-73.2*	2.62µM*	-19.8%
CCCCN(CC)C(=O)C1CCC(CNS(=O)(=O)c2cccc3nsnc23)CC1 (centres undefined)	u	-1.3%	-31.4	-12.1%	x
CC(=O)c1nnn(-c2c(F)cccc2F)c1C	41.3%	0.8%	-33.6	78.1%	0.3%
COc1ccc2[nH]c3c(NCCC4=CCCCC4)ncnc3c2c1	3.7µM*	-6.0%	-88.9*	2.9%	2.2%
COCCn1c(SCC(=O)c2c[nH]c3ccccc23)nnc1-c1ccncc1	u	0.8%	x	u	1.0%
CC(C)OCCCNc1ncc2c(n1)CC(c1cccs1)CC2=O (centres undefined)	13.1µM*	4.1%	28.9	u	u
OCC1O[C@H](O[C@H]2C(O)C(O)C(O)O[C@@H]2CO)C(O)C(O)C1O (some centres undefined)	u	x	x	4.4%	1.4%
CCCCOc1ccccc1CC1C(=O)Nc2ccc(Br)cc21 (centres undefined)	x	-3.1%	x	x	x
COc1cc(OC)c2ccc(=O)oc2c1C(CC(=O)N1CCCC1)c1ccc2c(c1)OCO2 (centres undefined)	u	-23.0%	-32.0	9.28µM*	8.9%
COc1ccc(Cl)cc1NC(=O)c1c(NCc2cccnc2)sc2c1CCCC2	x	20µM*	2.1	x	x
O=C(Cc1ccc(Cl)cc1)NCCCn1ccnc1	u	-12.2%	12.8	u	-0.8%
C#CCOCCOCCOCCNc1nc(N2CCN(C(=O)[C@H](C(C)C)n3cc(CCO)nn3)CC2)nc(N2CCN(C(=O)[C@H]([C@@H](C)CC)n3cc(CCCCN)nn3)CC2)n1	u	-8.0%	-29.6	u	-12.7%
C(=C\c1ccco1)/c1ccc2ccccc2n1	38.2%	7.94µM*	190.6	346.3%	-20.4%
Cc1cc(/C=N/NC(=O)Cn2c3ccccc3c(=O)c3ccccc32)c(C)n1-c1ccc(Cl)cc1	3.8%	-10.3%	u	-9.6%	-8.2%
SMILES	Pf growth 96h	Sm TGR block	HCMV inh	Pf growth 48h	FBPA Giardia inh
CCOC(=O)N1CCN(C(=O)COc2ccc3ccccc3c2Br)CC1	13.1µM*	-4.2%	-30.7	7.3%	x
COCC(C)NC(=O)c1cccc([N+](=O)[O-])c1 (centres undefined)	10.4%	17.4%	-38.7	34.4%	1.0%
O=C(NCc1ccccn1)C1(C(F)(F)F)CC(CCCO)CCCO1 (centres undefined)	x	x	x	x	-3.7%
Cc1ccc(S(=O)(=O)N2CCCCC2)cc1NC(=O)c1ccc(Br)o1	u	2.8%	1.5	7.38µM*	x
O=C(O)c1ccc(N/N=C/c2ccc(-c3ccc(Br)cc3)o2)cc1	14.6%	-1.6%	14.6	32.8%	-2.8%
N#CCN(CC#N)C(=O)C1c2ccccc2Oc2ccccc21	2.94µM*	-6.7%	-9.9	-5.1%	2.8%
O=C(O)C1CCCCN1c1ccccc1[N+](=O)[O-] (centres undefined)	x	x	15.2	x	x
COc1ccc(NC(=O)c2cccc(S(=O)(=O)N(C)c3ccccc3)c2)cn1	0.0%	-2.7%	-74.7*	-7.0%	2.9%
NC(=O)CSc1nnc(CSc2ncccn2)n1-c1ccccc1	13.1µM*	2.1%	-26.9	7.8%	13.1%
COc1cccc(-c2cc(C(F)(F)F)n3nc(C)c(-c4ccccc4)c3n2)c1	x	1.3%	-1.5	x	x
Cc1nn(C)c(C(=O)N/N=C/c2ccccn2)c1[N+](=O)[O-]	7.2%	-5.8%	-36.8	4.8%	x
COc1cc2c(cc1OC)C(C)N(C(=O)c1cc3c(C)cc(C)cc3[nH]1)CC2 (centres undefined)	13.1µM*	-8.7%	-30.3	10.4µM*	x
CC(=O)c1cccc(OCC(O)CN2CC=C(c3ccccc3)CC2)c1 (centres undefined)	1.85µM*	-3.0%	-15.2	u	u
Cc1nn(C)c(C(=O)NNC(=O)NC2CCCCC2)c1Cl	20.3%	-2.8%	9.4	-1.0%	-0.6%
CC(=O)Nc1ccc(-c2ccnc3c2CC(C(=O)NCc2ccccc2)O3)cc1 (centres undefined)	x	x	-64.5*	x	x
Cc1cc(C)c2nc(NC(=O)CN3C(=O)NC4(CCCC4)C3=O)sc2c1	-3.0%	1.1%	7.2	0.3%	x
C[C@@H]1CN([C@@H](C)CO)C(=O)c2cc(Br)cnc2O[C@H]1CN(C)C(=O)NC1CCCC1	x	x	35.8	x	x
Cc1c(Cc2ccccc2)c(=O)oc2c(C)c(OCC(=O)N[C@@H](Cc3ccccc3)C(=O)O)ccc12	u	0.0%	-2.3	10.7%	1.2%
CCCCc1ccc(S(=O)(=O)N[C@H]2CC[C@@]34CCCN3C(=O)CCC[C@H]4[C@H]2CCC)cc1	x	x	-9.7	x	x
CC(=O)Nc1ccccc1-c1nc2ccc(C(=O)N3CCN(c4cccc(C)c4)C(C)C3)cc2[nH]c1=O (centres undefined)	6.57µM*	7.3%	-0.2	x	-13.9%
Cc1c(C(=O)Nc2cccc(C(F)(F)F)c2)oc2ccc(S(=O)(=O)N3CCC4(CC3)OCCO4)cc12	x	-0.2%	-11.1	x	x
CCOc1cc2c(cc1OCC)-n1cccc1C(c1ccccc1OC)NC2 (centres undefined)	0.0%	6.2%	u	10.4µM*	9.5%
O=C(O)CCC(=O)N1CCN(S(=O)(=O)c2ccc3ccccc3c2)CC1	8.1%	-6.7%	u	40.3%	x
CCCCn1c(SCC(=O)NCc2cccs2)nc2c1c(=O)n(C)c(=O)n2C	9.28µM*	14.7%[11.4 µM]	33.1	x	0.1%
CC1CCC2C(=O)N(c3ccc(C(=O)NCc4ccccc4)cc3)C(=O)C2C1 (centres undefined)	64.2%	-7.0%	-16.9	-13.0%	3.3%
COC(=O)C(CCSC)NC(=O)c1cc2c(n(-c3ccccc3)c1=O)CC(C)(C)CC2=O (centres undefined)	3.7µM*	5.0%	-5.9	-20.4%	3.5%
C/C(=N\NC(=O)c1cc(C)nc2ccccc12)c1cccc(Cl)c1	u	-8.8%	-13.2	u	x
